An excerpt weighted towards active compounds, which were near 8.7% of everything screened.
G9a inh: G9a (human) methyltransferase inhibition | Q96KQ7 | G9a H3K9 monomethylation, AlphaScreen, 2 h | Potency, µM (doses to about 102 µM), for the others: top-dose activity, negative = inhibition, hits mostly inhibitors | 350,000 tested, 8.8% active; note: % is set by controls: 0 for no effect and ±100 for the full control effect; nearly all actives have a fitted effect of over 75% in size
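G9a (20 nM) was preincubated 15 min with compound, then reacted 2 h at room temperature with 500 nM biotin-H3K9 peptide and 20 µM SAM. Monomethyl-H3K9 detected by AlphaScreen using anti-H3K9me1 antibody.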
HP1b binding inh: blocks HP1-beta chromodomain binding to methylated histone tails; AlphaScreen HP1-beta / biotin-H3K9me3 peptide binding; Potency, µM (doses to about 114 µM), for the others: at the highest dose activity change, negative = inhibition, usual class: inhibitors; 390,000 tested, 0.56% active; AID 540317; note: nearly all actives have a fitted effect of over 70% in size
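Compound inhibition of the preformed complex between 50 nM HP1-beta and 50 nM biotinylated H3K9me3 peptide was read by AlphaScreen. Buffer was PBS pH 7.4 with 0.01% Tween-20. Incubations ran 30 min at room temperature, with 10 ug/mL donor/acceptor beads.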
ALOX12 inh: inhibitors of human 12S-lipoxygenase ALOX12. P18054. 580,000 tested, 1.1% active. Potency, µM (series often up to 108 µM), for the others: top-dose activity change, negative = inhibition, usual class: inhibitors. purified 12hLO, xylenol orange hydroperoxide absorbance; note: % is set by controls: 0 for no effect and ±100 for the full control effect
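Purified human 12hLO at 150 nM in 25 mM Hepes, 0.01% Triton X-100, pH 7.0, preincubated 15 min at room temperature with compound. Reaction started with 40 uM arachidonic acid, 30 min at room temperature. Hydroperoxide measured by Fe-xylenol orange, 573/405 nm absorbance ratio.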
JMJD2A Tudor: JMJD2A Tudor domain (human) inhibition. O75164. AlphaScreen JMJD2A-Tudor / H3K4me3 peptide binding. Potency, µM (top dose mostly 114 µM), for the others: at the highest dose activity change, negative = inhibition, most hits filed as inhibitors. 390,000 tested, 4.4% active. AID 504339; note: % is set by controls: 0 for no effect and ±100 for the full control effect; nearly all actives have a fitted effect of over 50% in size
BAZ2B block: inhibitors of human BAZ2B bromodomain | Q9UIF8 | 360,000 tested, 4.4% active | Potency, µM (top dose mostly 114 µM), without a hit: at the highest dose activity change, negative = inhibition, actives largely listed as inhibitors | AlphaScreen BAZ2B-H3K14Ac peptide displacement; note: % is set by controls: 0 for no effect and ±100 for the full control effect; nearly all actives have a fitted effect of over 60% in size
Target sequence (Q9UIF8 whole entry, looked up): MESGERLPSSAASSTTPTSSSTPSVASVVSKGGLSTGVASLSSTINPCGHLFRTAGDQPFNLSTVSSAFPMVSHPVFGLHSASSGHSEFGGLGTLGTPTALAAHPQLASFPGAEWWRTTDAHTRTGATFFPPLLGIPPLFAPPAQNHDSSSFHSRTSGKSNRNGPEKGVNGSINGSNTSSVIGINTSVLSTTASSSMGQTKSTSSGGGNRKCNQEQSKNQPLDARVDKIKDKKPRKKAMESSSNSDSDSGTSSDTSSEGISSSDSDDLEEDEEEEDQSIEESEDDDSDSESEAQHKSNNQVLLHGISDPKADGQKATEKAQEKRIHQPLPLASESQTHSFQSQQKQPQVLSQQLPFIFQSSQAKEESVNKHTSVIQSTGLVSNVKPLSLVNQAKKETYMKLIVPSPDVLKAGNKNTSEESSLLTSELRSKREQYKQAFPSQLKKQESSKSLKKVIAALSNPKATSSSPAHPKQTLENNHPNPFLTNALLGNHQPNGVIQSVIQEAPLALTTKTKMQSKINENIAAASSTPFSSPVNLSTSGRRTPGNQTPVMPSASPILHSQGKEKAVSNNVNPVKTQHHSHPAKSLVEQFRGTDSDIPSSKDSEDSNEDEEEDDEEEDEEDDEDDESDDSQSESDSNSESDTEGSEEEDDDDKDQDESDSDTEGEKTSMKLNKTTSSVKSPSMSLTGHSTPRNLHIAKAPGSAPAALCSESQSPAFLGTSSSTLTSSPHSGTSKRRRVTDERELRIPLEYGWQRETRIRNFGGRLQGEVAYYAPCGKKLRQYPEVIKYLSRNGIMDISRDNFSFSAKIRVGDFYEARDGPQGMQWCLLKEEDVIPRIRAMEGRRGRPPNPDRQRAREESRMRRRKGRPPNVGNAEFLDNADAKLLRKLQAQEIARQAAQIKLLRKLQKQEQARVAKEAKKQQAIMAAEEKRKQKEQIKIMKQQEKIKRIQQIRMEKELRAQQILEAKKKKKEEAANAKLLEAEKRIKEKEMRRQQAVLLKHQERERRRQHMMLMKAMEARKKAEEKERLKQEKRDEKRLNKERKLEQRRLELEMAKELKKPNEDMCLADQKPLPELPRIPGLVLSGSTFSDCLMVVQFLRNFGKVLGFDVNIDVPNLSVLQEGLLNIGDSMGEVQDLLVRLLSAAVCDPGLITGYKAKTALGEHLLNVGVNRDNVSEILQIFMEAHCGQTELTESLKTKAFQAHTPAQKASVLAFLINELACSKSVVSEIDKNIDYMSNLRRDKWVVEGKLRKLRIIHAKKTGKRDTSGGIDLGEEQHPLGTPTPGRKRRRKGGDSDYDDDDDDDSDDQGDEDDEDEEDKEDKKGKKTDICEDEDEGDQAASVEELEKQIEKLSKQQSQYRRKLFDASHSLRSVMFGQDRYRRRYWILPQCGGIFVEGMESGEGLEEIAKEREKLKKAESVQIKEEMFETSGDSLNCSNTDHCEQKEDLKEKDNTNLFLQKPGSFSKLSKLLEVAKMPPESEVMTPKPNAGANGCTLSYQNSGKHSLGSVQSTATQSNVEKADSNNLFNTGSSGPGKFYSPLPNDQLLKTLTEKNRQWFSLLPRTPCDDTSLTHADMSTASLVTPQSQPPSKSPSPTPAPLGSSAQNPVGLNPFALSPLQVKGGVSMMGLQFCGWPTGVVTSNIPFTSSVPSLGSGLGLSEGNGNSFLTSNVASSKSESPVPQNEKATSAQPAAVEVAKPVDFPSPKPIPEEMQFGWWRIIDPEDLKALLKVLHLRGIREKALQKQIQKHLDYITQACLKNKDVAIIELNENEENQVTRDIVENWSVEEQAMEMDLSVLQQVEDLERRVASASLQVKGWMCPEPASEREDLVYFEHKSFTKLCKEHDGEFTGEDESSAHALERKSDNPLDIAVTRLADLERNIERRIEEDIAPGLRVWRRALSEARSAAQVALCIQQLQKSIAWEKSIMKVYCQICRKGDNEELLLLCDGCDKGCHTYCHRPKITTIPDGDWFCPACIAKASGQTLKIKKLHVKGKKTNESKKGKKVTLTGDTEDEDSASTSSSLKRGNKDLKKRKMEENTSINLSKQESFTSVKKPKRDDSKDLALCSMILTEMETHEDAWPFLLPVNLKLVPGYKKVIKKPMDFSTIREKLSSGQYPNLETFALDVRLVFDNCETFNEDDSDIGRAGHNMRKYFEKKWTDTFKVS
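Complex of BAZ2B and biotin-H3K14Ac (50 nM apiece) forms over 30 min at RT, then faces library compounds up to 110 uM for another 30 min; AlphaScreen beads added, 20 min dark incubation, luminescence read.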
Sfp inh: inhibitors of Bacillus subtilis Sfp phosphopantetheinyl transferase; Q9F4F7; Biochemical Sfp PPTase activity, qHTS; Potency, µM, for inactives: largest response in the series, negative = inhibition, actives largely listed as inhibitors; 310,000 tested, 3.5% active;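 note: the enzyme is Sfp with the accession as filed and its product quenches rhodamine fluorescence; 0% = enzyme reaction without inhibitor and -100% = no enzyme wells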
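Step 1, compound plus 15 nM Sfp-PPTase, 15 min, room temperature. Step 2, add rhodamine-CoA (5 uM) and BHQ-2-YbbR (12.5 uM). Step 3, read 525/598 nm fluorescence at 0 and 30 min.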
* marks the source's active call; other numbers are inactive results; i = inactive; u = inconclusive; x = no result given; [ ] = another dose, or the depositor's remark. Calls come from the whole dose curve; as a rule, active = well fitted curve in the direction sought with a large enough effect; inconclusive = small, poorly fitted or top-dose-only effect, or another doubt; inactive = no such curve, though single readings can be large; an effect the other way counts as inactive or inconclusive. Potency is the fitted concentration of half-maximal effect.

SMILES | G9a inh | HP1b binding inh | ALOX12 inh | JMJD2A Tudor | BAZ2B block | Sfp inh
CN1c2ccccc2C(C)(C)C12CC(CCl)=NO2 (stereo unspecified) | -10%[2.33 µM] | 23% | x | -21% | -6% | -8%
N#C/C(N=Nc1ccccc1O)=N\Nc1ccccc1O | u | 16µM* | u | 22µM* | 11µM* | x
COc1ccc(S(=O)(=O)CCC(=O)Nc2ccc(OC)cc2OC)cc1 | 10µM* | 23% | u | -9% | -14% | 1%
O=C(O)CCCCCN1C(=O)/C(=C/c2ccncc2)SC1=S | 79µM* | 19% | -16% | -6% | -21% | -14%
Cc1ccc(C(=O)CC2(O)C(=O)N(C)c3ccccc32)o1 (stereo unspecified) | 50µM* | 41% | 5% | -21% | 0% | -2%
COc1ccc(S(=O)(=O)N2N=C(c3cccc(NS(C)(=O)=O)c3)CC2c2ccco2)cc1 (stereo unspecified) | 45µM* | 66% | -27% | 3% | -30% | -24%
CCc1ccc(-c2csc(-c3nc(-c4ccc(C)cc4)c(C)s3)n2)cc1 | x | x | 23% | x | x | x
CC(=O)N1CCc2ccc(C(=O)N3CCC(C)CC3)cc21 | x | x | 37% | x | x | x
Cc1ccc(CN2CCC(CNC(=O)CCc3nnc4ccc(N5CCCCC5)nn34)C2)cc1 (stereo unspecified) | x | x | 11% | x | x | x
COc1ccc(S(=O)(=O)N2N=C(c3ccc(NS(C)(=O)=O)cc3)CC2c2ccco2)cc1 (stereo unspecified) | u | 16% | -8% | -31% | x | 56µM*
COc1ccc(-n2nc(C)c([C@@H]3C=C[C@@H](NC(=O)NCc4ccccc4)C3)c2C)cc1 | x | x | 4%[176 µM] | x | x | x
COc1ccc(NS(=O)(=O)c2cc3c(cc2C)N(C(C)=O)CCO3)c(OC)c1 | 10% | 36% | 21% | -13% | 7% | 2%
O=C(/C=C/c1ccccc1)Oc1ccccc1C(=S)N1CCOCC1 | 50µM* | -2% | -1% | -30% | -30% | -6%
COc1cccc(C(=O)NCC(O)c2ccc(C)cc2)c1 (stereo unspecified) | x | x | 5% | x | x | x
O=C(NCCc1ccccc1)c1cnc2ccccc2n1 | 25% | 19% | -13% | -19% | 10% | 3%
CCCC1CCCC(=O)O1 (stereo unspecified) | x | x | 10%[176 µM] | x | x | x
CCOc1ccc2c(c1)C(C)=CC(C)(C)N2S(=O)(=O)c1ccc(C)cc1 | 1%[12.7 µM] | 50% | 12% | 4% | -2% | -12%
N#CC1=C(N)OC2=C(CC/C2=C\c2ccccc2Cl)C1c1ccccc1Cl (stereo unspecified) | 22µM* | 7% | u | u | u | -7%
Cc1ccc(CCNC(=O)CCCn2nc(C)c3c(C)n(-c4ccc(C)cc4)nc3c2=O)cc1 | -12% | 42% | -3% | -19% | -29% | -5%
CC(=O)Nc1cccc(-c2csc(Nc3ccc(C)cn3)n2)c1 | u | -23% | u | u | u | -25%
NC(N)=Nc1ccc(N=C(N)N)cc1 | u | 37% | -12% | -6% | u | 9%
CCC1(C)Cc2ccccc2-c2nc(NCCO)n(-c3ccc(C)cc3)c(=O)c21 (stereo unspecified) | -25% | 24% | -29% | -17% | -19% | 3%
CCOC(=O)c1nn(-c2ccc(C)c(C)c2)c(=O)c2c(N)scc12 | 2µM* | -29% | u | 22µM* | 56µM* | 8.9µM*
Cc1cc2nc(CO[C@H]3CN(C4CCN(C)CC4)C[C@H]3F)[nH]c2cc1C | x | x | 27%[176 µM] | x | x | x
O=C(C1CC=CCC1)N1CCCC(C(F)(F)F)C1 (stereo unspecified) | x | x | 18% | x | x | x
SMILES | G9a inh | HP1b binding inh | ALOX12 inh | JMJD2A Tudor | BAZ2B block | Sfp inh
CC(=O)c1c(C)oc2ccc(NS(=O)(=O)c3ccc(O)c(C(=O)O)c3)cc12 | u | 6% | 16µM* | u | -32% | -22%
Brc1ccc(-c2noc(COc3ccc4c(c3)CCC4)n2)o1 | 22µM* | -11% | u | 199% | 56µM* | -12%
C#CCOCCOCCOCCNc1nc(N2CCN(C(=O)[C@H](CCC(=O)O)n3cc(C(N)CC(C)C)nn3)CC2)nc(N2CCN(C(=O)[C@H](Cc3ccc(O)cc3)n3cc(C(N)CC(C)C)nn3)CC2)n1 (stereo partly specified) | u | 23% | x | 79µM* | 79µM* | -13%
O=C(c1cccnc1)N1CCC(c2nc(C3CCOCC3)no2)C1 (stereo unspecified) | x | x | 5% | x | x | x
C=CCOc1ccc(C2C(C(=O)c3ccc(C)o3)=C(O)C(=O)N2Cc2cccnc2)cc1 (stereo unspecified) | 40µM* | 5% | u | u | -9% | -22%
COc1ccc(N2CCCn3c2nc2c3c(=O)n(CCCc3ccccc3)c(=O)n2C)cc1 | 10µM* | x | 0% | x | u | 3%
CC(=O)NNC(=S)Nc1ccccc1 | x | x | 71% | x | x | x
COc1ccccc1N1CCN(CC(O)COCCOc2ccc(Br)cc2)CC1 (stereo unspecified) | -10%[59 µM] | 5% | 0% | u | u | 4%
COc1ccc(CCN2CC(C(=O)N3CCN(C)CC3)CCC2=O)cc1 (stereo unspecified) | x | x | -14% | x | x | x
O=C(Cc1ccc(Cl)cc1)N/N=C/c1ccc(O)c(O)c1 | x | x | 14µM* | x | x | x
CCOC(=O)c1c(NC(=O)c2c(C(=O)O)cccc2[N+](=O)[O-])sc2c1CCCC2 | 8.9µM* | u | 0% | u | -24% | 18µM*
COc1cc(NC(C)CCc2ccccc2)cc(OC)c1OC (stereo unspecified) | x | u | u | 45µM* | u | -20%
Cc1ccc(C)c(N2CCN(c3ncccc3[N+](=O)[O-])CC2)c1 | -10%[2.33 µM] | -21% | 7% | 40µM* | 32µM* | -3%
COCCc1nncn1C1CCN(S(=O)(=O)c2ccc(F)c(C)c2)CC1 | x | x | 42% | x | x | x
COc1cc(/C=C2\NC(=S)N(C)C2=O)ccc1O | u | 20% | u | -17% | u | u
COc1ccc(NC(=O)c2ccccc2Sc2ccc(NC(C)=O)nc2)cc1 | 20µM* | 7% | u | -24% | u | 11%
Cc1ncc(CN2CCC(C(=O)Nc3cccc(-c4cc5ccccc5[nH]4)c3)CC2)cn1 | x | x | 9% | x | x | x
Cc1ccc2nc(C)c(C(=O)NCc3cccnc3OC(C)C)cc2c1 | x | x | 35% | x | x | x
CCOC(=O)C1CCN(S(=O)(=O)c2ccc3c(c2)CCCN3C(C)=O)CC1 | -7% | 77% | -21% | -2% | -6% | 6%
Cc1cc(/C=C2\C(=N)N3N=C(S(C)(=O)=O)SC3=NC2=O)c(C)n1Cc1ccccc1 | 45µM* | -19% | u | u | -37% | 45µM*
COc1cccc(C(=O)N2CCN(C(=O)c3cccc(F)c3)CC2)c1 | -4%[59 µM] | 41% | -14% | -5% | -11% | 15%
CCOc1ccc(NCc2nc3ccccc3n2CCOc2ccccc2)cc1 | 32µM* | -74% | 8% | 18µM* | 11µM* | -2%

High-throughput results as filed in PubChem.
